Data taken from the supplement of paper PMC10849652.
Of roughly 7,900 targets only a part is listed; those with a hit were picked by preference. About 0.6% of all pairs of compound and target were hits. A number with no mark means an inactive call.

Legend:
Assay in all cases: log2 fold change, soluble protein after heating vs DMSO (PISA); higher = thermal stabilisation; K562 cells, 10 uM, 30 min; active = over 0.2 and 3.5 SD of the protein, either way, in both replicates (recomputed)
[1] = compound: COC1=CC=C(C=C1)CN2C=CC3=C2C=C(C=C3)C(=O)NO
Method in brief: (§1)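 Aliquots of K562 cells (2×10^6 cells/mL) treated with 10 μM compound for 30 min were heated for 3 min over 48°C-58°C. After pooling and extraction in PBS with 0.5% NP-40 at 4°C, soluble protein from a 21,000xg, 90 min spin was quantified by TMTpro 16plex LC-MS/MS with channel sums equalised. Thermal stability is expressed against control samples, from duplicates, as a log2 fold change.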

[2] = compound: COc1cc2ncnc(Nc3ccc(F)c(Cl)c3)c2cc1OCCCN1CCOCC1 [gefitinib]
Method in brief: as §1

[3] = compound: CON(C)C(=O)N1N=C(c2cc(F)ccc2F)S[C@@]1(CCCN)c1ccccc1 [filanesib]
Method in brief: as §1

[4] = compound: COc1cc(Nc2ncc3c(n2)-c2ccc(Cl)cc2C(c2c(F)cccc2OC)=NC3)ccc1C(=O)O [alisertib]
Method in brief: as §1

[5] = compound: COc1cc2nc(-c3cc(F)ccc3O)nc(N[C@@H]3CNC[C@H]3C(C)(C)O)c2cc1OC
Method in brief: as §1

[6] = compound: COc1cccc2cc(-c3nc([C@H]4CC[C@H](C(=O)O)CC4)n4ncnc(N)c34)[nH]c12
Method in brief: as §1

[7] = compound: CS(=O)(=O)CCNCc1ccc(-c2ccc3ncnc(Nc4ccc(OCc5cccc(F)c5)c(Cl)c4)c3c2)o1 [lapatinib]
Method in brief: as §1

[8] = compound: CS(=O)(=O)N1CCN(Cc2cc3nc(-c4cccc5[nH]ncc45)nc(N4CCOCC4)c3s2)CC1 [pictilisib]
Method in brief: as §1

[9] = compound: CO[C@H]1C[C@@H]2CC[C@@H](C)[C@@](O)(O2)C(=O)C(=O)N2CCCC[C@H]2C(=O)O[C@H]([C@H](C)C[C@@H]2CC[C@H](n3cnnn3)[C@H](OC)C2)CC(=O)[C@H](C)/C=C(\C)[C@@H](O)[C@@H](OC)C(=O)[C@H](C)C[C@H](C)/C=C/C=C/C=C/1C [zotarolimus]
Method in brief: as §1

[10] = compound: COc1cc(C(=O)O)ccc1NC(=O)[C@@H]1N[C@@H](CC(C)(C)C)[C@](C#N)(c2ccc(Cl)cc2F)[C@H]1c1cccc(Cl)c1F [idasanutlin]
Method in brief: as §1

UniProt Q86UA6, sequence (Q86UA6 whole entry, looked up): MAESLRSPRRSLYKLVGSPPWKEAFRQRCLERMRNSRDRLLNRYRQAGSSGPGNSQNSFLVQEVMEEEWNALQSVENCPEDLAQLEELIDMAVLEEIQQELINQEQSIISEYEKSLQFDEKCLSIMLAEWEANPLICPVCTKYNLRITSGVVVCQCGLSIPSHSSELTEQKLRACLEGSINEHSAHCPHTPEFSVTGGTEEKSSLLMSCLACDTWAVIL
UniProt P60602, sequence (P60602 whole entry, looked up): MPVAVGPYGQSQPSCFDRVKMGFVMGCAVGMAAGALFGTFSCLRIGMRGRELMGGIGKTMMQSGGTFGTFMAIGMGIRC
UniProt O75056, sequence (O75056 whole entry, looked up): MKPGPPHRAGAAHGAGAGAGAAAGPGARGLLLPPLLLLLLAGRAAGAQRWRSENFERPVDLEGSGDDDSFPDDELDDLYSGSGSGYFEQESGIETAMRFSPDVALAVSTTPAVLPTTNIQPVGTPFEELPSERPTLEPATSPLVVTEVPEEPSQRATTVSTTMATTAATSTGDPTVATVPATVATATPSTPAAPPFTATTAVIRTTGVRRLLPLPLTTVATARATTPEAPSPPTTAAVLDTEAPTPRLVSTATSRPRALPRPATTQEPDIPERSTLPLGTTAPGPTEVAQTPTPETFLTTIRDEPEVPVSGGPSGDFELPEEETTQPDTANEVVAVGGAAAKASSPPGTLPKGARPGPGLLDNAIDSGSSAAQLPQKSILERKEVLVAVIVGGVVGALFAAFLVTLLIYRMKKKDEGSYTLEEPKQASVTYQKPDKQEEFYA
UniProt A6NEQ0, sequence (A6NEQ0 whole entry, looked up): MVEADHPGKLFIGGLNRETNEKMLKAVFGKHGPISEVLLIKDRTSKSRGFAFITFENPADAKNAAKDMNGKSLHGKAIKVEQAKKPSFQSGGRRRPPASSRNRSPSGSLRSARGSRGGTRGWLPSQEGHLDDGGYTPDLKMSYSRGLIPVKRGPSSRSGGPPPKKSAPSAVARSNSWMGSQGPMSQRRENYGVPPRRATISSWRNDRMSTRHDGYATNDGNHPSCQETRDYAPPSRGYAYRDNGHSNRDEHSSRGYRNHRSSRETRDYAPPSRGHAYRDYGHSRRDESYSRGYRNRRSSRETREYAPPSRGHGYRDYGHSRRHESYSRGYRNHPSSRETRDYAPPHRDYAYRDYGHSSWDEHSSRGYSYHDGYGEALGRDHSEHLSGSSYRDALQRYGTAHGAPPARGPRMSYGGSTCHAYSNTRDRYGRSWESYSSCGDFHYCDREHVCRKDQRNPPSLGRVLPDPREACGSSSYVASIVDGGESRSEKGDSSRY
UniProt Q9BWJ5, sequence (Q9BWJ5 whole entry, looked up): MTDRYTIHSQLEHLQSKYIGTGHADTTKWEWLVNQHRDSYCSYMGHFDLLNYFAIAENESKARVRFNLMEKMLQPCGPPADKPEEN
UniProt Q01196, sequence (Q01196 whole entry, looked up): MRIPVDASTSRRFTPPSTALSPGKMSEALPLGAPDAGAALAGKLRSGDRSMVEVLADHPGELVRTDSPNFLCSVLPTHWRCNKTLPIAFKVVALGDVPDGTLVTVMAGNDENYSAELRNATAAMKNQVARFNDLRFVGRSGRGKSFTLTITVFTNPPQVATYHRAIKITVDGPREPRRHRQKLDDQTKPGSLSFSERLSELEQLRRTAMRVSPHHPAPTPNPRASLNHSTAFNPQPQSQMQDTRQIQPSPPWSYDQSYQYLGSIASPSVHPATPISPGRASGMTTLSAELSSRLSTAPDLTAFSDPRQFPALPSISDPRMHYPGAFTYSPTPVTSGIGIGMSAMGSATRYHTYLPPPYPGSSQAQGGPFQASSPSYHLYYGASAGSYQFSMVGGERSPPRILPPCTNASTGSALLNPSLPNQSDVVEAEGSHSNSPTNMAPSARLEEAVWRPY
UniProt Q96LZ7, sequence (Q96LZ7 whole entry, looked up): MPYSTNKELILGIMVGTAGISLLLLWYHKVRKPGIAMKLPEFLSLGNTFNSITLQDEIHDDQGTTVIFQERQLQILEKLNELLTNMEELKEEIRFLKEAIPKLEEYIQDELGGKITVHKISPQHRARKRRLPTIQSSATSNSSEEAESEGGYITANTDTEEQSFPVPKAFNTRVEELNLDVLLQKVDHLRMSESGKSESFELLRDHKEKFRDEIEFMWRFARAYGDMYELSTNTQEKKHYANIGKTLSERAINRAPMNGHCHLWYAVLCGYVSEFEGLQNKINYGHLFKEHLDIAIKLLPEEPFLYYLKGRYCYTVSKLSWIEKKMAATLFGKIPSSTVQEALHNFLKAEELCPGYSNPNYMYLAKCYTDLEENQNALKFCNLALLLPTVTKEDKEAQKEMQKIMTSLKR
UniProt O00560, sequence (O00560 whole entry, looked up): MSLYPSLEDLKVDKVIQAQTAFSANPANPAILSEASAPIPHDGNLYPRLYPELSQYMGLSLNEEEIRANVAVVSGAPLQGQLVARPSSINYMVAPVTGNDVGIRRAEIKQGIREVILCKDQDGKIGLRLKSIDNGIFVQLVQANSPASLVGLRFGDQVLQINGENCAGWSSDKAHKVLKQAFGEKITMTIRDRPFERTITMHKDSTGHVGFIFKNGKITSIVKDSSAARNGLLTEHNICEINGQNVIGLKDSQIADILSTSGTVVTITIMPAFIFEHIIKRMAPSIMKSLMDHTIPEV
UniProt P43003, sequence (P43003 whole entry, looked up): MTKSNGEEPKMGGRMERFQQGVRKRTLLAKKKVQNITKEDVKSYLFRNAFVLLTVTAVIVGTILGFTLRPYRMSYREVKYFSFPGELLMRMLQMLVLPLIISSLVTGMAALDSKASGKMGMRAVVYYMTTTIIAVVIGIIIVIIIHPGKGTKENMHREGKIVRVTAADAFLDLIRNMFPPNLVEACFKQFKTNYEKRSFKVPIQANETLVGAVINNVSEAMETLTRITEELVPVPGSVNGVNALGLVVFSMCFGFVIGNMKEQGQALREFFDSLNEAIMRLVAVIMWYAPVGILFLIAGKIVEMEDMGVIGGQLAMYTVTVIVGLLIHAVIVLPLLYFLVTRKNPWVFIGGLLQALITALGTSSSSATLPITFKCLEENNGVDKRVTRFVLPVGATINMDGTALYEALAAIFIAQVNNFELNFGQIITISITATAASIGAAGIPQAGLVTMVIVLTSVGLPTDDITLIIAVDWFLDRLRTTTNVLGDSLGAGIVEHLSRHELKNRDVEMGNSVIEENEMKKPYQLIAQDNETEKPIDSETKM
UniProt Q5VTB9, sequence (Q5VTB9 whole entry, looked up): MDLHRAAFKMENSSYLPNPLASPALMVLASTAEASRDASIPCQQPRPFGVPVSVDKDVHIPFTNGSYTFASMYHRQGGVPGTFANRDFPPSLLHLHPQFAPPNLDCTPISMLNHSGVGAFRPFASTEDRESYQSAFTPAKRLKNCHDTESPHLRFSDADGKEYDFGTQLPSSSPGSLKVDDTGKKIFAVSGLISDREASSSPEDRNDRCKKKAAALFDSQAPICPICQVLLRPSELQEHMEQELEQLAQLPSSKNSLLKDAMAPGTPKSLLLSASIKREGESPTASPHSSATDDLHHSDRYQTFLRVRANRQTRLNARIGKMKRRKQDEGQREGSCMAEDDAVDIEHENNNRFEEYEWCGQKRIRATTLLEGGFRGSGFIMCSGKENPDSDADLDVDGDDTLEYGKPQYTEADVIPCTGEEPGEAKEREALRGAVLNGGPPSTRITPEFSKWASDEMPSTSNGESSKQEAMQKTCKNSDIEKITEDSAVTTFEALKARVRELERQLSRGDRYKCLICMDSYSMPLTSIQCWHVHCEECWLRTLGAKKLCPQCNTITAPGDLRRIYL
UniProt P60903, sequence (P60903 whole entry, looked up): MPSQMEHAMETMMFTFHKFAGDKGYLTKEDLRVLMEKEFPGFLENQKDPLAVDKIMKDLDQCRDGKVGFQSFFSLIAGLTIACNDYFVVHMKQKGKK
UniProt Q5T8P6, sequence (Q5T8P6 whole entry, looked up): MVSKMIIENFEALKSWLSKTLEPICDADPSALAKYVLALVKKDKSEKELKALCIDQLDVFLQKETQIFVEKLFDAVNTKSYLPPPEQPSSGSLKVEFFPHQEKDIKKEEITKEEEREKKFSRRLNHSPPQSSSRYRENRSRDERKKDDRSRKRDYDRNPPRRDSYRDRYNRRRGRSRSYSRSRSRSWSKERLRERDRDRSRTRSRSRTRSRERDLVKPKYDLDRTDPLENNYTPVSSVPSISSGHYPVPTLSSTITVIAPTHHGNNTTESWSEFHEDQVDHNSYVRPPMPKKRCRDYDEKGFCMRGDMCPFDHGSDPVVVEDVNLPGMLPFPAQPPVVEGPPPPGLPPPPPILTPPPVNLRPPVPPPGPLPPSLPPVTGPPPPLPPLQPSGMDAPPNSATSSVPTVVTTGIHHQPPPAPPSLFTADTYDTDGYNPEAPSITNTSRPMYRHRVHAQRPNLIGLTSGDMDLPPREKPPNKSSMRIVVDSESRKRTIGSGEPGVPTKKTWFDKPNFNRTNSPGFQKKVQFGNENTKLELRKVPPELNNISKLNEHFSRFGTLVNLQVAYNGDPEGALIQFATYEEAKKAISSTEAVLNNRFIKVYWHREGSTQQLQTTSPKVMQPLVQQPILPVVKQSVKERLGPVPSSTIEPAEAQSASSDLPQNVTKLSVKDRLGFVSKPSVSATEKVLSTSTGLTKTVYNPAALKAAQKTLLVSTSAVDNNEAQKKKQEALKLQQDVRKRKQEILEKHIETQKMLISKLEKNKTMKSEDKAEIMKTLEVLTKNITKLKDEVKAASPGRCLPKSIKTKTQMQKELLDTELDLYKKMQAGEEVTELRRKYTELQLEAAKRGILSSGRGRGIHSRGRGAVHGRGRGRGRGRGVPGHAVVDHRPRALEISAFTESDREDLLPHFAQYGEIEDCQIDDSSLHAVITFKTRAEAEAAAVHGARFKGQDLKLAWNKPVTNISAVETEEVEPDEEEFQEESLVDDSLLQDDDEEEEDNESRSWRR

| Target | log2 fold change [1] | log2 fold change [2] | log2 fold change [3] | log2 fold change [4] | log2 fold change [5] | log2 fold change [6] | log2 fold change [7] | log2 fold change [8] | log2 fold change [9] | log2 fold change [10] |
| --- | --- | --- | --- | --- | --- | --- | --- | --- | --- | --- |
| SAFB2 (UniProt K7EQU4) | 0.115 | -0.126 | – | – | – | – | – | – | – | – |
| SDCBP isoform 2 (UniProt O00560) | – | -0.054 | -0.08 | -0.236 | 0.045 | 0.034 | -0.04 | 0.228 | – | – |
| RNF26 (UniProt Q9BY78) | – | – | – | – | – | – | – | 0.065 | – | – |
| RPAIN isoform 8 (UniProt Q86UA6) | -0.055 | – | 0.006 | – | -0.061 | – | -0.063 | – | 0.028 | 0.109 |
| RMDN2 isoform 2 (UniProt Q96LZ7) | 0.008 | -0.418 | – | 0.389 | – | 0.191 | – | – | – | – |
| RNF220 isoform 3 (UniProt Q5VTB9) | – | – | – | – | -0.153 | – | 0.261 | – | – | 0.073 |
| RBM26 isoform 3 (UniProt Q5T8P6) | – | – | 0.004 | – | – | – | – | – | – | 0.167 |
| RBMY1E (UniProt A6NEQ0) | 0.078 | -0.07 | – | -0.035 | -0.476 (active) | 0.126 | 0.044 | 0.015 | 0.083 | – |
| RAB3IL1 (UniProt E9PK89) | 0.031 | -0.034 | -0.22 | – | 0.097 | – | 0.063 | -0.075 | 0.093 | -0.035 |
| SLC1A3 (UniProt P43003) | – | -0.023 | – | 0.017 | 0.118 | 0.012 | -0.03 | 0.02 | -0.097 | 0 |
| RPS19 (UniProt M0R2L9) | – | 0.375 | – | -0.463 | -0.158 | -0.331 | -0.341 | – | – | -0.034 |
| ROMO1 (UniProt P60602) | – | 0.034 | -0.024 | 0.005 | -0.024 | 0.033 | -0.079 | 0.035 | -0.069 | 0.044 |
| RNF41 (UniProt Q9H4P4) | – | – | – | – | – | – | – | – | – | -0.031 |
| RUNX1 isoform 8 (UniProt Q01196) | -0.055 | -0.074 | -0.084 | -0.292 | 0.053 | -0.011 | -0.001 | 0.24 | – | 0.075 |
| RPS3A (UniProt D6R9B6) | – | – | 0.228 | – | – | – | – | – | – | 0.079 |
| S100A10 (UniProt P60903) | – | 0.305 | -0.143 | – | 0.093 | – | 0.01 | -0.056 | -0.045 | 0.165 |
| SF3B5 (UniProt Q9BWJ5) | 0.19 | 0.027 | 0.2 | -0.122 | -0.026 | 0.044 | -0.051 | -0.069 | – | 0.085 |
| SDC3 (UniProt O75056) | – | 0.115 | 0.081 | – | – | – | – | -0.674 | -0.045 | 0.166 |
